Data on eleven molecules can be found in PubChem BioAssay.

Calls of active or inactive are those of the source. Unless noted, how the calls were made is not given here.

The nature of test [1]: HepG2 liver cancer cell viability effects, profiling panel, resazurin fluorescence, 24 h, PK04 Diversity Set (AID 1172). Further: test concentration not given here. As to conditions: higher = more signal. Background: The colour change of resazurin is a common sign of viable cells or microbes.
Test [2] in a line: basal S. cerevisiae growth modulation, no modifier, primary screen, OD600, strain BY4716, 24 h, basal condition (AID 1173). As to conditions: OD600, 24 h, higher = more signal, called active from +8 up or from −8 down.
Test [3] is described as follows: MM1S myeloma cell viability, profiling panel, resazurin fluorescence, basal, 24 h, PK04 Diversity Set (AID 1174).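 Further: MM1S multiple myeloma cell line; test concentration not given here.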 The note with it: higher = more signal, called active from +8 up or from −8 down.
For test [4], the target named is Dihydroorotate dehydrogenase (quinone), mitochondrial (Plasmodium falciparum (isolate 3D7)) (UniProt Q08210). Nature of the test: PfDHODH enzyme inhibitors, primary screen, biochemical, C-terminal His tag, absorbance 600 nm (AID 1175).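 Further: recombinant parasite enzyme with a five histidine tag at its C terminus; test concentration not given here.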 As to conditions: DCIP absorbance 600 nm, higher = more signal, called active from +8 up or from −8 down.
Test [5] is described as follows: P. aeruginosa biofilm formation inhibitors, primary screen, strain PAO1, LB-PBS medium, absorbance 600 nm (AID 1176). Further: test concentration not given here. As to conditions: P. aeruginosa PAO1 growth/biofilm, A600, 12 h; higher = more signal.
A short description of test [6]: S. cerevisiae RM11-1a growth modifiers, primary screen, strain RM11-1a, OD600, basal, 24 h (AID 1177).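 Further: cultures grown under basal conditions with no added stressor; test concentration not given here.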 The note with it: OD600, 24 h, higher = more signal, called active from +8 up or from −8 down.
Test [7] in a line: E. coli acrAB mutant growth effects, primary screen, E. coli filamentation inducers, strain DRC39, OD650, 24 h (AID 1178).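 Further: growth measured as culture turbidity by optical density at 650 nm; test concentration not given here.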 The note with it: higher = more signal, called active from +8 up or from −8 down.
Test [8] in a line: E. coli acrAB mutant growth effects, primary screen, E. coli filamentation inducers, strain DRC39, OD650, 48 h (AID 1179).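 Further: screen aims at cell division blockers that make cells filament.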 As to conditions: E. coli DRC39 delta-acrAB growth, higher = more signal, called active from +8 up or from −8 down.
Test [9] can be described thus: RPMI8226 myeloma cell viability, profiling panel, resazurin fluorescence, basal, 24 h, PK04 Diversity Set (AID 1180).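 Further: RPMI8826 multiple myeloma cell line at 5000 cells per well; test concentration not given here.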 As to conditions: higher = more signal.
The target of test [10] is E3 ubiquitin-protein ligase XIAP (Homo sapiens) (UniProt P98170). Nature of the test: XIAP binders, primary screen, biophysical, small-molecule microarray, fluorescence 635 nm (AID 1181).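 Further: score merges 667 nm emission and signal to noise over triplicate slides.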 As to conditions: small-molecule microarray binding, higher = more signal.
Sequence of E3 ubiquitin-protein ligase XIAP (Homo sapiens) (P98170 whole entry, looked up): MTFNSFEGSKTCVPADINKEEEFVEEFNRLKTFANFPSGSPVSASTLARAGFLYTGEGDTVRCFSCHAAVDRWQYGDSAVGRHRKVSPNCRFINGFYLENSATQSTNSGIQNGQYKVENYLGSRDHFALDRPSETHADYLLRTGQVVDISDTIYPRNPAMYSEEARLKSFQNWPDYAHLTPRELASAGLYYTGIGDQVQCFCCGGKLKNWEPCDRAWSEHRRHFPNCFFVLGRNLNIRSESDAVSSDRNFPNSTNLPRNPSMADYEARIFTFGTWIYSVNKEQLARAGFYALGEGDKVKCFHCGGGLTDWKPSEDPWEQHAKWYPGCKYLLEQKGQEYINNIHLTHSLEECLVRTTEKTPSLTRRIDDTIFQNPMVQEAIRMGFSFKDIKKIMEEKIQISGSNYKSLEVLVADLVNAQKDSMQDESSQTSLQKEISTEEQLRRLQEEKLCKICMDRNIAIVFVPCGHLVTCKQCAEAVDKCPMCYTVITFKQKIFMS

Sequence of Dihydroorotate dehydrogenase (quinone), mitochondrial (Plasmodium falciparum (isolate 3D7)) (Q08210 whole entry, looked up): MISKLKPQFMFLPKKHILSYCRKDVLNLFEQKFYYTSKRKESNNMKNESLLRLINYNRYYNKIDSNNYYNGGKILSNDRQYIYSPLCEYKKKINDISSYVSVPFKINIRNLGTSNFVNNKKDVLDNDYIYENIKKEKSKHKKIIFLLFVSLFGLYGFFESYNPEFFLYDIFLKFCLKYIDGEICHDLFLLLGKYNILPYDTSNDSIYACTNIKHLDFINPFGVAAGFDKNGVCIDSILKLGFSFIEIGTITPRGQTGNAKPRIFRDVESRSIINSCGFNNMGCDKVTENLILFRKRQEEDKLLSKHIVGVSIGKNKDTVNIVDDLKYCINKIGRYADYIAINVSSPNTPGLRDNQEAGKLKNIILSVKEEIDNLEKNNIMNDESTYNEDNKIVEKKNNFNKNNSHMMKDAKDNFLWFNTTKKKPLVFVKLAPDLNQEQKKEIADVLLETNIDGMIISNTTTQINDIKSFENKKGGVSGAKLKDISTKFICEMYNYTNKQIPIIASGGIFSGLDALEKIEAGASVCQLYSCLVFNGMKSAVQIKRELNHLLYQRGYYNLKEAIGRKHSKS

For `COCCOC(=O)N1C(=O)[C@@]2(c3ccccc31)[C@H](c1ccc(OCCO)cc1)N1[C@H](c3ccccc3)[C@H](c3ccccc3)OC(=O)[C@H]1[C@@H]2C(=O)N1CCc2cc(OC)c(OC)cc2C1`, the z-score in test [1] is -0.14; in test [2], 1.57 (inactive); in test [3], 0.102 (inactive); in test [5], 1.79 (inactive); in test [6], 2.94 (inactive); in test [7], 0.43 (inactive). Moreover, the values for the z-score in test [8] and in test [9] were 0.736 (inactive) and 0.994, respectively. Further, the values for the composite z-score in test [4] and in [10] were -2.08 (inactive) and -0.153, respectively.
Turning to `COc1ccc([Si](C)(C)[C@@H]2[C@@H](CC(=O)N3CCC[C@H]3CO)O[C@]3(C(=O)N(Cc4cccc(I)c4)c4ccccc43)[C@H]2C)cc1`, the z-score was -2.43 in test [1]; -0.91 (inactive) in test [2]; -3.49 (inactive) in test [3]; 0.483 (inactive) in [5]; 1.07 (inactive) in test [6]; -1 (inactive) in test [7]. Moreover, the z-score in test [8] was -1.05 (inactive); in [9], -4.92. Moreover, the composite z-score in test [4] is 0.447 (inactive); in [10], 0.189.
On to `COc1ccccc1CN1C(=O)c2ccccc2[C@@]2(Cc3ccccc3N(CCCN(C)C)C2=O)[C@@H]1c1ccc(CO)cc1`, for which the z-score in [1] was -0.434; in test [2] it was 0.259 (inactive); in test [3], 1.17 (inactive); in test [5], 0.282 (inactive); in test [6], -0.746 (inactive); in test [7], 1.28 (inactive). In addition, the z-score in [8] was 0.468 (inactive); in test [9], 0.723. Further, the composite z-score is -19.5 (active) in test [4] and -0.113 in test [10].
Consider `COCC(=C=CC[C@H](O)c1ccccc1OCCO)CCO`, for which the z-score in test [1] is -0.504; in test [2] it was -0.547 (inactive); in [3] it was -0.251 (inactive); in [5], 0.26 (inactive); in test [6], 0.338 (inactive); in test [7], -0.135 (inactive). Also, the z-score is -0.113 (inactive) in test [8] and -0.672 in test [9]. For the same molecule, the composite z-score in test [4] was -0.799 (inactive); in [10] it was -0.252.
For `CC(=O)NCCCC[C@@H]1NC(=O)[C@H]2C[C@@H](C(=O)NCCCCCNC(=O)CS)[C@@H](c3ccc(O)cc3)N2C1=O`, the z-score in [1] is -0.0321; in test [2] it was 1.14 (inactive); in [3], 0.0985 (inactive); in [5], 0.395 (inactive); in test [6] it was 0.949 (inactive); in test [7], -0.553 (inactive). Also, the figures for the z-score in test [8] and in [9] were -0.574 (inactive) and -0.213, respectively. Also, the composite z-score in test [4] is 0.452 (inactive); in [10] it was 0.0503.
`NCCCCCNC(=O)[C@H]1C[C@H]2C(=O)N[C@@H](Cc3ccccc3)C(=O)N2[C@H]1c1cccc(OCCO)c1`: the z-score is 0.391 in [1]; -1.84 (inactive) in test [2]; 1.04 (inactive) in test [3]; 0.022 (inactive) in [5]; -0.439 (inactive) in test [6]; -0.154 (inactive) in test [7]. Also, the z-score in test [8] is 0.496 (inactive); in [9], 0.953. Moreover, the composite z-score is 0.884 (inactive) in test [4] and -0.0599 in [10].
Turning to `NC(=O)[C@@H]1[C@H]2C(=O)O[C@H](c3ccccc3)[C@H](c3ccccc3)N2[C@H](c2ccc(OCCO)cc2)[C@@]12C(=O)Nc1ccc(C#CC3=CCCCC3)cc12`, the z-score is -1.67 in test [1]; 0.193 (inactive) in test [2]; -7.44 (inactive) in test [3]; 1.82 (inactive) in test [5]; 0.657 (inactive) in test [6]; -0.0159 (inactive) in [7]. In addition, the z-score is -0.668 (inactive) in test [8] and -6.82 in test [9]. Besides, the composite z-score in [4] was 0.207 (inactive); in test [10], 0.543.
In the case of `COc1ccc([Si](C)(C)[C@H]2[C@H](CCO)O[C@@]3(C(=O)N(Cc4ccccc4)c4ccc(N5CCCCC5=O)cc43)[C@@H]2C)cc1`, the z-score in test [1] was -1.91; in [2], 0.234 (inactive); in [3] it was -2.66 (inactive); in test [5], 1.51 (inactive); in [6], 3.14 (inactive); in [7], 0.663 (inactive). Further, the z-score in [8] is 0.45 (inactive); in test [9] it was -3.46. Further, the composite z-score in test [4] is -2.81 (inactive); in test [10], -0.0025.
For the molecule `COc1ccc(C#Cc2ccc3c(c2)[C@]2(C(=O)N3)[C@H](c3ccc(O)cc3)N3[C@H](c4ccccc4)[C@H](c4ccccc4)OC(=O)[C@H]3[C@@H]2C(=O)N2CCc3cc(OC)c(OC)cc3C2)cc1`, the z-score in [1] is 0.449; in test [2], 1.14 (inactive); in [3], -0.309 (inactive); in [5], 1.37 (inactive); in test [6] it was 0.816 (inactive); in test [7] it was -0.101 (inactive). Moreover, the z-score in test [8] is 0.304 (inactive); in test [9] it was -0.333. Besides, the composite z-score in test [4] was -0.103 (inactive); in [10] it was -0.0582.
As for `COCCOC(=O)N1C(=O)[C@@]2(c3cc(C#CC4=CCCCC4)ccc31)[C@H](c1ccc(OCCO)cc1)N1[C@H](c3ccccc3)[C@H](c3ccccc3)OC(=O)[C@H]1[C@@H]2C(=O)N1CCc2cc(OC)c(OC)cc2C1`, the z-score was -0.248 in [1]; 0.683 (inactive) in test [2]; -0.607 (inactive) in [3]; 2.68 (inactive) in [5]; 4.26 (inactive) in [6]; 0.118 (inactive) in test [7]. Also, the z-score is 0.796 (inactive) in test [8] and 0.474 in test [9]. Besides, the composite z-score in test [4] was -0.0879 (inactive); in test [10], -0.0872.
For the molecule `C=C(C(=O)CC[C@H](OC(C)=O)c1ccccc1OCCO)C(C)C`, the z-score was -1.64 in test [1]; -18.4 (active) in test [2]; -1 (inactive) in test [3]; -0.493 (inactive) in [5]; -22.2 (active) in test [6]; -0.587 (inactive) in test [7]. The values for the z-score in test [8] and in [9] were -0.573 (inactive) and -1.62, respectively. Besides, the composite z-score in [4] was -9.12 (active); in test [10], 0.42.
